Screening data from PubChem.
PI4K2A block: inhibitors of human PI4K2A; 420,000 compounds, 0.13% hits; Q9BTU6; AID 1346378; purified PI4K2A, ADP-Glo luminescence, 1 h; stronger effect = lower value; activity change, negative = inhibition, % at 76.9 µM; in the data active = activity change below about -50%; inconclusive = mostly about -30% to -49%
Target sequence (Q9BTU6 whole entry, looked up): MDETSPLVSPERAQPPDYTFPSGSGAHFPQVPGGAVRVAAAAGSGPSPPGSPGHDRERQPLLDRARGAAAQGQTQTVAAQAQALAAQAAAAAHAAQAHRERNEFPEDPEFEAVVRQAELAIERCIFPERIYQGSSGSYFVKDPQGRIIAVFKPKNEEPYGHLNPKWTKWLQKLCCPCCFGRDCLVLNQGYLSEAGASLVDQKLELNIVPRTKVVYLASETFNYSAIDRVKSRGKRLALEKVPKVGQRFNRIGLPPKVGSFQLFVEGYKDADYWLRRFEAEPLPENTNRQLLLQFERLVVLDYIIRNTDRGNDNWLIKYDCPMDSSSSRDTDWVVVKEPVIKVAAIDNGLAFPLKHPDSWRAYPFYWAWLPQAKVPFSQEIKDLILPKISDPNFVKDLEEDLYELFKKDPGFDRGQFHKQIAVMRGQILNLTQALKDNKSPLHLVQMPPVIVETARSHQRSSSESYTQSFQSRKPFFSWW
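PI4K2A activity was measured by ADP-Glo luminescence: enzyme (4 ug/mL stock) and phosphatidylinositol (1.2 mM stock) in Tris pH 7.5/MgCl2/EGTA/Triton X-100 buffer were reacted with ATP (300 microM stock) for one hour at ambient temperature.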
KB-V1 cytotox: kills drug-selected multidrug resistant KB-V1 cells; Potency, µM (top dose mostly 46.1 µM), hits mostly cytotoxic; 400,000 compounds, 3.4% hits; KB-V1 MDR cells viability, CellTiter-Glo, 72 h; note: nearly all actives have a fitted effect of over 60% in size
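Cytotoxicity toward P-gp-expressing KB-V1 cells was determined as loss of CellTiter-Glo luminescence after 72 h at 37 degrees C. Compounds were tested in quantitative HTS format across a concentration range, with curves fitted to normalized data.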
A549 viability: counter-screen for Nrf2 inhibitors: cytotoxicity in A549 cells; A549 ARE-Fluc cells, CellTiter-Fluor viability, 18-24 h; Potency, µM (highest dose often 46 µM), usual class: inhibitors; 390,000 compounds, 0.16% hits; AID 504648
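A549 ARE-Fluc cells in 5% FBS OPTI-MEM, 5000 cells/well, rested 2 h then exposed to compounds in concentration-response for 18-24 h at 37 °C. Viability by CellTiter-Fluor fluorescence (Ex 405/Em 525) after 30 min; luciferase luminescence (BugLite, 15 min, RT) read afterwards.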
Nrf2 block: Nrf2 pathway inhibition; A549 ARE-Fluc reporter, luciferase luminescence, 18-24 h; Potency, µM (highest dose often 46 µM), usual class: inhibitors; 360,000 compounds, 2.1% hits; AID 504444; note: nearly all actives have a fitted effect of over 60% in size
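Nrf2 activity is the BugLite luminescence, read 15 min after reagent at room temperature, following CellTiter-Fluor cytotoxicity readout (30 min, 37C). Compound titrations were applied for 18-24 h to 5000 A549 ARE_Fluc cells/well in 5% FBS OPTI-MEM.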
KB-3-1 cytotox: kills parental KB-3-1 adenocarcinoma cells; KB-3-1 viability, CellTiter-Glo ATP luminescence, 72 h; Potency, µM (top dose mostly 46.1 µM), actives largely listed as cytotoxic; 400,000 compounds, 1.4% hits; AID 1347075; note: nearly all actives have a fitted effect of over 60% in size
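KB-3-1 cells, DMEM (no phenol red) + 10% FBS; compound by pin transfer, 72 h, 37 °C. Readout: CellTiter-Glo luminescence after 10 min. Data normalized, curve-fitted.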
Giardia killer: Giardia lamblia killing; Giardia lamblia trophozoite viability; activity change, % at 7.66 µM, hits read low; 340,000 compounds, 0.15% hits; AID 540267; in the data active = activity change below about -80%; inconclusive = between about -30% and that limit;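 note: parasites exposed to compound for two days anaerobically before the ATP read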
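Viability, read as ATP luminescence: trophozoites at 100 cells/well, compound added, 48 hrs anaerobic at 37 deg C, then 15-30 min room-temperature development before reading.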
A number is an active result; 0 = inactive; ? = inconclusive; - = no result shown; ! = repeats disagree. Only some compounds are listed: those with a hit (about 5.7% of all), similar ones and a draw of the others. Unless noted, calls come from the whole dose curve; as a rule, active = well fitted curve in the direction sought with a large enough effect; inconclusive = small, poorly fitted or top-dose-only effect, or another doubt; inactive = no such curve, though single readings can be large; an effect the other way counts as inactive or inconclusive.

SMILES	PI4K2A block	KB-V1 cytotox	A549 viability	Nrf2 block	KB-3-1 cytotox	Giardia killer
CC(C)NC(=O)C1(C)CCCCN1Cc1ccc(OCc2ccccc2)cc1 (stereo not drawn)	0	?	-	-	16.4µM	-
COCCNC(=O)c1noc2c1CCc1cc(OC)ccc1-2	0	0	0	?	0	0
CCOc1ccc(C(=O)Nc2ccc(-c3nnc4n3CCCCC4)cc2)cc1OCC	0	?	0	0	0	-
O=C(CN1CCN(c2cccc(C(F)(F)F)c2)CC1)N(C1CCCC1)C1CCS(=O)(=O)C1 (stereo not drawn)	0	21µM	0	0	0	0
COc1ccccc1CNc1ncnc2onc(-c3ccc(Cl)cc3)c12	0	0	0	0	0	-
CCNC(=S)NNC(=O)c1cc(-c2ccccc2C)nc2ccccc12	0	16µM	0	-	0	0
Cc1ccc(S(=O)(=O)c2nc(-c3ccccc3Cl)oc2N(C)C)cc1	0	10µM	0	0	18µM	0
O=S1(=O)c2ccc(N3CCC[C@H]3CO)cc2OCCCN1C1CC1	0	-	-	-	-	-
CC(C)(C)NC(=O)C(CCc1ccccc1)n1c(=O)c(-c2cc3ccccc3[nH]2)nc2ccccc21 (stereo not drawn)	0	?	-	-	0	-
CC(=O)Nc1nc(C)c(-c2csc(Nc3ccc(O)cc3)n2)s1	0	0	-	?	8.2µM	0
CO/N=C/c1ccc(N2CCN(C(=O)c3ccc(F)cc3)CC2)c([N+](=O)[O-])c1	0	16µM	0	10µM	0	0
Cn1c(-c2ccccc2)cccc1=O	0	0	0	-	0	0
CCN(CC(=O)Nc1ccccc1OC)C(=O)COc1ccc2ccccc2c1	0	14.6µM	0	0	0	0
Cn1c(SCc2ccc(F)cc2)nc2ccc(C(=O)NCc3ccc(F)cc3)cc21	0	0	?	23.1µM	0	-
CC(=O)c1c(C)[nH]c(C(=O)OCc2ccccc2F)c1C	0	4.6µM	0	?	0	0
CC(C)N(Cc1cc2ccccc2[nH]c1=O)C(=O)C(C)(C)C	0	0	0	-	0	0
CC[C@@H](CCCc1ccccc1OC)CCS(=O)(=O)C(C)(C)C	0	-	-	-	-	-
CC(C)(C)C(=O)NC(=S)NNC(=O)c1sc2ccccc2c1Cl	0	10µM	?	5.8µM	9.2µM	0
O=C(NCCc1ccc(Cl)cc1)C1CCC(=O)N1Cc1ccccc1Cl (stereo not drawn)	0	23.1µM	0	0	0	0
COc1ccc(Nc2nc3cc(C)ccc3cc2C#N)c(OC)c1	0	0	0	0	2.1µM	0
Cc1ccc(S(=O)(=O)N2CCCC2CNC(=O)C(=O)NCc2cccs2)cc1 (stereo not drawn)	0	13µM	0	0	?	0
N#Cc1cc([N+](=O)[O-])c2sc(C(N)=O)[n+]([O-])c2c1	0	-	-	-	-	-
Cc1ccc(C2C=C(c3ccccc3OC(F)F)Nc3ncnn32)cc1 (stereo not drawn)	0	20.6µM	0	0	?	0
CC(=O)N1CCc2c(sc3c2c(=O)n(Cc2ccccc2)c(=O)n3Cc2ccc(C)cc2)C1	0	0	0	0	0	-
COc1cc(Cl)c(NC2=CC(=O)C(=O)c3ccccc32)c(OC)c1	0	8.2µM	?	?	9.2µM	0
SMILES	PI4K2A block	KB-V1 cytotox	A549 viability	Nrf2 block	KB-3-1 cytotox	Giardia killer
CC(C)[C@H](NC(=O)c1ccccc1F)C(=O)OCCN1C(=O)c2ccccc2C1=O	0	15µM	0	0	0	0
CN(C)S(=O)(=O)c1ccc(-c2csc(N/N=C/c3ccco3)n2)cc1	0	?	0	0	?	0
CCOc1ccc(NC(=O)c2ccc(-c3csc(C)n3)cc2)cc1	0	0	0	?	0	0
O=C(Nc1ccc(N2CCN(C(=O)c3ccccc3)CC2)cc1)c1ccc(Br)o1	0	?	0	?	0	0
Cc1ccc(C(=O)c2c3ccc(C(F)(F)F)cc3[n+]([O-])n2CCCC(N)=O)cc1	0	0	0	0	0	0
Cc1ccc(S(=O)(=O)N(CC(=O)NCc2ccco2)Cc2ccccc2F)cc1	0	8.2µM	0	0	0	0
O=c1c2ccccc2nc2n1-c1ccccc1CCC2	0	?	0	0	0	0
CCOC(=O)Nc1cccc(OCC(=O)Nc2ccccc2OC)c1	0	21µM	0	?	0	0
Cc1cc(C)c(C(=O)/C=C/c2ccc3c(c2)OCO3)c(=O)[nH]1	0	?	0	?	?	0
O=C(NCc1ccco1)C1CCCN(S(=O)(=O)c2cccs2)C1 (stereo not drawn)	0	-	-	-	-	-
COC(=O)C[C@@H]1CC[C@H]2[C@@H](COc3ccc(NS(=O)(=O)c4ccccc4F)cc3C(=O)N2C)O1	0	-	-	-	-	-
COc1ccc(C2NC(c3ccc4c(c3)OCO4)=CC(c3ccccc3O)N2)cc1OC (stereo not drawn)	-	?	0	0	0	0
C#CCN1CCc2onc(-c3ccc(Br)cc3)c2C1=O	0	18µM	-	-	?	-
COCCn1c(SCC(=O)Nc2cccc(C)c2C)nc2c(oc3ccccc32)c1=O	-66.3	0	?	0	0	-
C#CCNC(=O)C[C@H]1C(=O)N(Cc2ccc(OC)cc2)C2=CCCC[C@@]21C(=O)OCC	0	-	-	-	-	-
CN1CC=C2C(C#N)=C(N)C(C#N)(C#N)C(CCc3ccccc3)C2C1 (stereo not drawn)	0	18.4µM	0	0	0	0
Cc1ccc(-c2nc(Nc3ccc(O)cc3)c3ccccc3n2)cc1	0	?	?	0	?	0
COc1ccc(CNC(=O)C(c2ccc(C)o2)N(Cc2cccs2)C(=O)Cc2cccs2)cc1 (stereo not drawn)	0	15µM	0	?	?	0
CC(=O)N1CCC2(CC1)CC(=O)c1cc(OCC(=O)NCc3ccc(C)cc3)ccc1O2	0	18µM	0	0	0	0
O=C(c1ccc(Cl)c(S(=O)(=O)N2CCCCCC2)c1)N1CCCC1	0	0	0	0	0	0
c1ccc2c(C(c3nnnn3-c3ccc4c(c3)OCCO4)N3CCCC3)ccnc2c1 (stereo not drawn)	0	0	-	-	0	-
CCN(CC)C(=O)c1csc(Nc2ccc(C)cc2)n1	0	15µM	0	0	0	0
Nc1cc(=O)[nH]c(SCCOc2ccccc2)n1	0	5.2µM	0	0	?	0
O=C(NCCCN1CCN(c2cccc(Cl)c2)CC1)c1nc(-c2ccncc2)no1	0	4.1µM	?	?	0	0
C/C(=N\N=C(N)N)c1ccc(Cl)cc1Cl	0	?	0	0	?	0
C=CCNC(=O)C1CC1(c1ccccc1)c1ccccc1 (stereo not drawn)	0	18µM	0	0	0	0
Cc1nn2c(=O)cc(COC(=O)c3ccc(NC(=O)CCc4ccccc4)cc3)nc2s1	0	-	0	-	-	-
CC(Oc1cc(Cl)ccc1Cl)C(=O)N/N=C\c1ccnn1C (stereo not drawn)	0	18µM	0	0	0	0
